Experimental data from article PMC9911399, “Two distinct binding modes provide the RNA-binding protein RbFox with extraordinary sequence specificity”.
Substitutions are numbered along the chain they refer to; changes in the protein carry UniProt numbers. Over roughly 16,000 sequences, “ka relative to ugcaugu” has its median near 0.0091; the highest 2% begin near 0.032. This excerpt belongs to a sample that is enriched for the highest values.

T1: RBFOX1 RRM (Homo sapiens, UniProt Q9NWB1 109-208)
T1 sequence: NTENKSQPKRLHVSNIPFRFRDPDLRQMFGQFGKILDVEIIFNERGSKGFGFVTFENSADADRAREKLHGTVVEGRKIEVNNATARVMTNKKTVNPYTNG

B1: UCGUGUC (DNA:RNA)
RNA: GGGAGACCGGAAUUCAGAUUGUCCUCGUGUCUUAAAUCCCGUCGUAGCCACCA
DNA 1: CAATCTGAATTCCGGTCTCCC
DNA 2: TGGTGGCTACGACGGGATT
B2: AGCGUAU (DNA:RNA)
RNA: GGGAGACCGGAAUUCAGAUUGUCCAGCGUAUUUAAAUCCCGUCGUAGCCACCA
DNA 1: CAATCTGAATTCCGGTCTCCC
DNA 2: TGGTGGCTACGACGGGATT
B3: CCUGAUG (DNA:RNA)
RNA: B1 RNA with U25C, G27U, U28G, G29A, C31G
DNA 1: CAATCTGAATTCCGGTCTCCC
DNA 2: TGGTGGCTACGACGGGATT
B4: GCGUCGC (DNA:RNA)
RNA: B1 RNA with U25G, G29C, U30G
DNA 1: CAATCTGAATTCCGGTCTCCC
DNA 2: TGGTGGCTACGACGGGATT
B5: GUGAUAC (DNA:RNA)
RNA: B2 RNA with A25G, G26U, C27G, G28A, U31C
DNA 1: CAATCTGAATTCCGGTCTCCC
DNA 2: TGGTGGCTACGACGGGATT
B6: CCGUGAG (DNA:RNA)
RNA: B1 RNA with U25C, U30A, C31G
DNA 1: CAATCTGAATTCCGGTCTCCC
DNA 2: TGGTGGCTACGACGGGATT
B7: GAACUGU (DNA:RNA)
RNA: B2 RNA with A25G, G26A, C27A, G28C, A30G
DNA 1: CAATCTGAATTCCGGTCTCCC
DNA 2: TGGTGGCTACGACGGGATT
B8: GGAGAUG (DNA:RNA)
RNA: B2 RNA with A25G, C27A, U29A, A30U, U31G
DNA 1: CAATCTGAATTCCGGTCTCCC
DNA 2: TGGTGGCTACGACGGGATT
B9: CGGGAUG (DNA:RNA)
RNA: B2 RNA with A25C, C27G, U29A, A30U, U31G
DNA 1: CAATCTGAATTCCGGTCTCCC
DNA 2: TGGTGGCTACGACGGGATT
B10: GGGAUGU (DNA:RNA)
RNA: B2 RNA with A25G, C27G, G28A, A30G
DNA 1: CAATCTGAATTCCGGTCTCCC
DNA 2: TGGTGGCTACGACGGGATT
B11: GUGGAGA (DNA:RNA)
RNA: B2 RNA with A25G, G26U, C27G, U29A, A30G, U31A
DNA 1: CAATCTGAATTCCGGTCTCCC
DNA 2: TGGTGGCTACGACGGGATT
B12: GGAUGUU (DNA:RNA)
RNA: B1 RNA with U25G, C26G, G27A, C31U
DNA 1: CAATCTGAATTCCGGTCTCCC
DNA 2: TGGTGGCTACGACGGGATT
B13: UUGGAUG (DNA:RNA)
RNA: B1 RNA with C26U, U28G, G29A, C31G
DNA 1: CAATCTGAATTCCGGTCTCCC
DNA 2: TGGTGGCTACGACGGGATT
B14: GGAUGUC (DNA:RNA)
RNA: B1 RNA with U25G, C26G, G27A
DNA 1: CAATCTGAATTCCGGTCTCCC
DNA 2: TGGTGGCTACGACGGGATT
B15: GGAUGUG (DNA:RNA)
RNA: B1 RNA with U25G, C26G, G27A, C31G
DNA 1: CAATCTGAATTCCGGTCTCCC
DNA 2: TGGTGGCTACGACGGGATT
B16: GUGGAUG (DNA:RNA)
RNA: B1 RNA with U25G, C26U, U28G, G29A, C31G
DNA 1: CAATCTGAATTCCGGTCTCCC
DNA 2: TGGTGGCTACGACGGGATT
B17: GGAUUGU (DNA:RNA)
RNA: B2 RNA with A25G, C27A, G28U, A30G
DNA 1: CAATCTGAATTCCGGTCTCCC
DNA 2: TGGTGGCTACGACGGGATT
B18: CCGGAUG (DNA:RNA)
RNA: B1 RNA with U25C, U28G, G29A, C31G
DNA 1: CAATCTGAATTCCGGTCTCCC
DNA 2: TGGTGGCTACGACGGGATT
B19: GGGGAUG (DNA:RNA)
RNA: B2 RNA with A25G, C27G, U29A, A30U, U31G
DNA 1: CAATCTGAATTCCGGTCTCCC
DNA 2: TGGTGGCTACGACGGGATT
B20: AACCAGU (DNA:RNA)
RNA: B2 RNA with G26A, G28C, U29A, A30G
DNA 1: CAATCTGAATTCCGGTCTCCC
DNA 2: TGGTGGCTACGACGGGATT
B21: AAUAAUU (DNA:RNA)
RNA: B2 RNA with G26A, C27U, G28A, U29A, A30U
DNA 1: CAATCTGAATTCCGGTCTCCC
DNA 2: TGGTGGCTACGACGGGATT
B22: UGUGACC (DNA:RNA)
RNA: B2 RNA with A25U, C27U, U29A, A30C, U31C
DNA 1: CAATCTGAATTCCGGTCTCCC
DNA 2: TGGTGGCTACGACGGGATT
B23: CAAGGCG (DNA:RNA)
RNA: B2 RNA with A25C, G26A, C27A, U29G, A30C, U31G
DNA 1: CAATCTGAATTCCGGTCTCCC
DNA 2: TGGTGGCTACGACGGGATT
B24: CUCGCUC (DNA:RNA)
RNA: B2 RNA with A25C, G26U, U29C, A30U, U31C
DNA 1: CAATCTGAATTCCGGTCTCCC
DNA 2: TGGTGGCTACGACGGGATT
B25: UUUUCCG (DNA:RNA)
RNA: B1 RNA with C26U, G27U, G29C, U30C, C31G
DNA 1: CAATCTGAATTCCGGTCTCCC
DNA 2: TGGTGGCTACGACGGGATT
B26: CAUCAAA (DNA:RNA)
RNA: B2 RNA with A25C, G26A, C27U, G28C, U29A, U31A
DNA 1: CAATCTGAATTCCGGTCTCCC
DNA 2: TGGTGGCTACGACGGGATT
B27: GCCGGCC (DNA:RNA)
RNA: B1 RNA with U25G, G27C, U28G, U30C
DNA 1: CAATCTGAATTCCGGTCTCCC
DNA 2: TGGTGGCTACGACGGGATT
B28: UACAGCU (DNA:RNA)
RNA: B2 RNA with A25U, G26A, G28A, U29G, A30C
DNA 1: CAATCTGAATTCCGGTCTCCC
DNA 2: TGGTGGCTACGACGGGATT
B29: CUGCAUG (DNA:RNA)
RNA: B1 RNA with U25C, C26U, U28C, G29A, C31G
DNA 1: CAATCTGAATTCCGGTCTCCC
DNA 2: TGGTGGCTACGACGGGATT
B30: CUGCAUC (DNA:RNA)
RNA: B1 RNA with U25C, C26U, U28C, G29A
DNA 1: CAATCTGAATTCCGGTCTCCC
DNA 2: TGGTGGCTACGACGGGATT
B31: UGCAUUU (DNA:RNA)
RNA: B2 RNA with A25U, G28A, A30U
DNA 1: CAATCTGAATTCCGGTCTCCC
DNA 2: TGGTGGCTACGACGGGATT
B32: CUGCAUA (DNA:RNA)
RNA: B1 RNA with U25C, C26U, U28C, G29A, C31A
DNA 1: CAATCTGAATTCCGGTCTCCC
DNA 2: TGGTGGCTACGACGGGATT
B33: UGCAUAU (DNA:RNA)
RNA: B2 RNA with A25U, G28A
DNA 1: CAATCTGAATTCCGGTCTCCC
DNA 2: TGGTGGCTACGACGGGATT
B34: UGCAUGU (DNA:RNA)
RNA: B2 RNA with A25U, G28A, A30G
DNA 1: CAATCTGAATTCCGGTCTCCC
DNA 2: TGGTGGCTACGACGGGATT

Each binder was assayed against T1, RBFOX1 RRM (assay: EMSA; HiTS-Eq, 1 nM pool, 10 min; buffer printed only for the single-RNA assays: 10 mM Tris pH 7.5, 150 mM NaCl, 3.4 mM EDTA, 0.001% NP-40, 30 C). Settings: tags: His6 N-terminal (pET28a); label: 5' 32P.
Method in brief: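 Relative association constants, normalised to the cognate motif, were derived by comparing read counts of each RNA species with those of the control reaction. The RNA sequenced was the free fraction, separated by 8% native PAGE after a 10 min equilibration in 50 µL of 1 nM 5′-radiolabelled RNA (7 randomized nucleotides) with increasing concentrations of purified wild-type or mutant RbFox RRM.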
B1 was tested, and the binding signal was 0.0187 KA relative to UGCAUGU. B2 was tested, and the binding signal was 0.00639 KA relative to UGCAUGU. In the case of B3, the binding signal is reported as 0.0205 KA relative to UGCAUGU. With B4 the binding signal was 0.0157 KA relative to UGCAUGU. For B5, the binding signal was 0.00876 KA relative to UGCAUGU. B6 was tested, and the binding signal was 0.0105 KA relative to UGCAUGU. B7 was tested, and the binding signal was 0.0163 KA relative to UGCAUGU. B8 was tested, and the binding signal was 0.0269 KA relative to UGCAUGU. In the case of B9, the binding signal is reported as 0.0412 KA relative to UGCAUGU. With B10 the binding signal was 0.048 KA relative to UGCAUGU. With B11 the binding signal was 0.0173 KA relative to UGCAUGU. For B12, the binding signal was 0.0216 KA relative to UGCAUGU. B13 was tested, and the binding signal was 0.0302 KA relative to UGCAUGU. With B14 the binding signal was 0.027 KA relative to UGCAUGU. B15 was tested, and the binding signal was 0.0207 KA relative to UGCAUGU. With B16 the binding signal was 0.0371 KA relative to UGCAUGU. For B17, the binding signal was 0.0266 KA relative to UGCAUGU. For B18, the binding signal was 0.00955 KA relative to UGCAUGU. B19 was tested, and the binding signal was 0.0389 KA relative to UGCAUGU. In the case of B20, the binding signal is reported as 0.000945 KA relative to UGCAUGU. With B21 the binding signal was 0.00136 KA relative to UGCAUGU. With B22 the binding signal was 0.0155 KA relative to UGCAUGU. For B23, the binding signal was 0.00837 KA relative to UGCAUGU. In the case of B24, the binding signal is reported as 0.00968 KA relative to UGCAUGU. With B25 the binding signal was 0.0112 KA relative to UGCAUGU. For B26, the binding signal was 0.00054 KA relative to UGCAUGU. With B27 the binding signal was 0.0116 KA relative to UGCAUGU. B28 was tested, and the binding signal was 0.00395 KA relative to UGCAUGU. With B29 the binding signal was 1.04 KA relative to UGCAUGU. With B30 the binding signal was 0.0212 KA relative to UGCAUGU. For B31, the binding signal was 0.0179 KA relative to UGCAUGU. With B32 the binding signal was 0.017 KA relative to UGCAUGU. For B33, the binding signal was 0.0115 KA relative to UGCAUGU. B34 was tested, and the binding signal was 1 KA relative to UGCAUGU.
